# Source: PubChem
# GASC-1 inh = inhibitors of GASC-1 histone demethylase, primary screen, biochemical, fluorescence, DELFIA europium. Lysine-specific demethylase 4C (Homo sapiens), Q9H3R0. GST-JMJD2C(1-420) H3K9me3 demethylation. inhibition, % at 2.35 µM. 330,000 tested, 0.069% active;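 active = more than half of a compound's replicate wells show inhibition beyond 50%, single wells judged on their own value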;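 note: signal counts dimethyl H3K9 product captured on neutravidin plate; 0% = median of DMSO wells and 100% = 0.3 times that DMSO median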
# Rev-erbA mod = modulators of Rev-erb alpha DNA binding, primary screen, biochemical, FITC-DNA, fluorescence polarization, uHTS. Rev-erbα–FITC-DNA binding, 90 min. Nuclear receptor subfamily 1 group D member 1 (Homo sapiens), P20393. AID 1259318, 2017. 370,000 tested, 0.79% active. activity, % at 10 µM;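 active = activity above about 14%, limit read from the data; passing the limit was not always enough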;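 note: 0% = DMSO wells with 35 nM protein and 100% = DMSO wells with 750 nM protein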
# PG9 Ab binder = binders of HIV-1 gp120 antibody PG9, primary screen, biochemical, TR-FRET | 360,000 tested, 0.43% active | inhibition, % at 6.7 µM | TR-FRET gp120-PG9 antibody binding | AID 624416, 2012; in the data active = inhibition above about 8.5%
# PP5 primary = PP5 phosphatase inhibitors, primary screen, biochemical, fluorescence; purified PP5c, OMFP substrate fluorescence; 320,000 tested, 0.18% active; inhibition, % at 6.7 µM; Serine/threonine-protein phosphatase 5 (Homo sapiens), P53041;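 active = inhibition above the campaign's mean inhibition across all tested compounds plus 3 SD, cut at about 9.5% in these data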;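 note: 0% = DMSO only and 100% = 100 µM cantharidin control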
# PP1 counter = PP1-alpha phosphatase inhibitors, primary screen, counter-screen for PP5 inhibitor project, biochemical, fluorescence, OMFP substrate, single point; Serine/threonine-protein phosphatase PP1-alpha catalytic subunit (Homo sapiens), P62136; purified PP1alpha; inhibition, % at 6.7 µM; 320,000 tested, 0.9% active; AID 2235, 2010;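 active = inhibition above the mean inhibition of all tested compounds plus 3 SD, computed separately for each screening campaign, cut at about 15% in these data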
# Target sequence (P62136 whole entry, looked up): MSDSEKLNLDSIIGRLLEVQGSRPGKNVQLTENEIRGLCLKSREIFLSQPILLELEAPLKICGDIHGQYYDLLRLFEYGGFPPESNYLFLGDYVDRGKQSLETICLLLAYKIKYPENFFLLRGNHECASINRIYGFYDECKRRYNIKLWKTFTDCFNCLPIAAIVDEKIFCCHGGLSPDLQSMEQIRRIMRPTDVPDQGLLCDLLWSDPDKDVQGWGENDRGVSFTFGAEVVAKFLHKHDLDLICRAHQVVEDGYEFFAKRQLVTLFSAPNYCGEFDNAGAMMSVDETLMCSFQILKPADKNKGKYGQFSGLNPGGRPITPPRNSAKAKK
# KLK7 zymogen act = proKLK7 zymogen activators, primary screen, biochemical, fluorescence intensity | Kallikrein-7 (Homo sapiens), P49862 | activation, % at 7 µM | 370,000 tested, 0.9% active | AID 652039, 2013 | purified proKLK7, EDANS-DABCYL substrate fluorescence; 100% is mature enzyme control, 0% vehicle;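 active = activation above the mean of all tested compounds plus 3 SD, computed per campaign excluding outliers beyond control limits, cut at about 13% in these data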
# The depositor's hits bear a star; nt = no result given. In the library only some 2.8% were active in any assay of this set; here they are far more common.
SMILES,GASC-1 inh,Rev-erbA mod,PG9 Ab binder,PP5 primary,PP1 counter,KLK7 zymogen act
Cc1nn2c(N)c(C#N)cnc2c1-c1ccccc1,-12,3,-1,-1,-2,0
CN(c1ccc(C(=O)O)cc1)S(=O)(=O)c1ccccc1,65*,6,-1,0,-8,0
Cc1cccc(Cn2cc(/C=C/[N+](=O)[O-])c3ccccc32)c1,-2,-3,-1,3,17*,-2
CCCCCCC(=O)NC1CCCCN(C)C1=O (stereo not drawn),nt,0,0,nt,nt,0
O=C(NC1CCCc2ccccc21)c1cccc(S(=O)(=O)N2CCN(c3ccccc3)CC2)c1 (stereo not drawn),8,3,0,5,15*,0
Cc1ccccc1N=Nc1c(N)[nH]n(-c2ccccc2)c1=O,nt,1,nt,nt,nt,0
CCOc1ccc(/C=N/NC(=O)c2cc3c(OC)cccc3[nH]2)cc1,18,-5,0,-1,16*,-9
CC(C)(C)C1CCc2nc(NC(=O)Cc3cn4ccsc4n3)sc2C1 (stereo not drawn),-13,-4,1,6,16*,1
CC1(C)C2CC[C@]3(C)C(C(=O)C=C4[C@@H]5C[C@@](C)(C(=O)O)CC[C@]5(C)CC[C@]43C)[C@@]2(C)CC[C@@H]1OC(=O)CCC(=O)O (stereo partly drawn),nt,1,nt,nt,nt,nt
COc1cc(C(=O)NNC(=O)c2n[nH]c3ccccc23)cc(OC)c1OC,3,1,-1,0,-1,-1
COc1ccc(Cc2nnc(Nc3ccc(Cl)cc3)[nH]c2=O)cc1,0,-4,-2,1,18*,0
CCCC(=O)O[C@]1(C(=O)CO)CCC2[C@@H]3CCC4=CC(=O)CC[C@]4(C)C3[C@@H](O)C[C@@]21C (stereo partly drawn),nt,-2,nt,nt,nt,nt
COC(=O)[C@]12C[C@H](CC(=O)NCCCCc3ccccc3)C(=O)N(Cc3ccc4c(c3)OCO4)C1=C[C@H](C(C)C)O[C@@H]2C1CC1,nt,1,nt,nt,nt,0
CCC(c1nnnn1CCc1ccccc1)N(Cc1ccco1)Cc1cc2c(C)ccc(C)c2[nH]c1=O (stereo not drawn),6,6,1,1,16*,0
CC1(OC(=O)C2CCCC2)C(=O)C=C2C=C(c3ccsc3)N(CCc3c[nH]c4ccccc34)C=C2C1=O (stereo not drawn),9,nt,nt,2,17*,nt
CCN(CC)S(=O)(=O)c1cccc(C(=O)N/N=C/c2cccc(O)c2O)c1,9,1,-4,0,16*,-1
O=C(Nc1ccc([N+](=O)[O-])cc1)c1ccc(S(=O)(=O)N2CCCC2)cc1,-5,5,-2,4,-2,1
CN[C@H]1C[C@H]2c3[nH]c4c(-c5ccccc5)cccc4c3CCN2C[C@H]1[C@H](C)O,nt,-4,-1,nt,nt,1
COC(=O)C1=C(C(=O)OC)[C@@]2([C@H](Cc3ccc(C)cc3)Nc3ccccc3)C=C[C@@H]1O2,nt,-2,nt,nt,nt,nt
O=c1[nH]c(C2CCN(S(=O)(=O)c3ccc4c(c3)OCCO4)CC2)nc2c1nnn2Cc1c(F)cccc1Cl,0,4,1,4,17*,0
CCCCN(CC)C(=O)CSc1nc2n[nH]c(C)c2c(=N)n1-c1cccc(C)c1,-11,3,-2,4,7,0
O=C(CCCN1C(=O)/C(=C/c2ccccc2Cl)SC1=S)Nc1cccnc1,12,2,-2,3,17*,0
Cc1ccc(-n2nc(C(=O)N3CCOCC3)cc2-c2ccc(Cl)cc2)cc1,1,-4,-2,7,3,0
c1ccc(Nc2nc(NCc3ccco3)c3ccccc3n2)cc1,12,-3,1,1,16*,1
C=CCn1c(Cc2cccs2)nnc1SCC(=O)Nc1cccc2ccccc12,nt,-4,nt,nt,nt,0
O=C(O)COc1ccc2c3c(c(=O)oc2c1)CCCC3,-15,3,-2,0,1,0
C=CCn1c(O)c(N=Nc2ccccc2C)c2ccccc21,97*,8,-3,0,1,1
